Assay results reported in PubChem BioAssay (NCI).
About 83,000 compounds went through this panel and 20% of them were active in at least one assay; those are over-represented in the sample as a whole.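 Single-dose data. Exposure time 48 hours. Values below 10 considered active.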 Unmarked numbers belong to inactive results. Calls of active or inactive are those of the source.

What was measured:
Experiment in all cases: NCI-60 one-dose screen, 48 h (100 = growth as untreated, 0 = no growth, -100 = all killed)
Details in all cases: 10 µM unless noted
NCI-H23 lung = tested on: NCI-H23 lung
NCI-H226 lung = tested on: NCI-H226 lung
NCI-H322M lung = tested on: NCI-H322M lung
HOP-62 NSCLC = tested on: HOP-62 NSCLC
NCI-H460 lung = tested on: NCI-H460 lung
HOP-92 NSCLC = tested on: HOP-92 NSCLC
NCI-H522 lung = tested on: NCI-H522 lung
A549/ATCC NSCLC = tested on: A549/ATCC NSCLC
786-0 renal = tested on: 786-0 renal
COLO 205 colon = tested on: COLO 205 colon
DU-145 prostate = tested on: DU-145 prostate
K-562 leukemia = tested on: K-562 leukemia
MALME-3M melanoma = tested on: MALME-3M melanoma
MDA-MB-231 breast = tested on: MDA-MB-231 breast
RXF 393 renal = tested on: RXF 393 renal
SF-268 CNS = tested on: SF-268 CNS
SF-295 CNS = tested on: SF-295 CNS
SF-539 CNS = tested on: SF-539 CNS
UACC-257 melanoma = tested on: UACC-257 melanoma
M14 melanoma = tested on: M14 melanoma

| Structure (SMILES) | growth (NCI-H23 lung) | growth (NCI-H226 lung) | growth (NCI-H322M lung) | growth (HOP-62 NSCLC) | growth (NCI-H460 lung) | growth (HOP-92 NSCLC) | growth (NCI-H522 lung) | growth (A549/ATCC NSCLC) | growth (786-0 renal) | growth (COLO 205 colon) | growth (DU-145 prostate) | growth (K-562 leukemia) | growth (MALME-3M melanoma) | growth (MDA-MB-231 breast) | growth (RXF 393 renal) | growth (SF-268 CNS) | growth (SF-295 CNS) | growth (SF-539 CNS) | growth (UACC-257 melanoma) | growth (M14 melanoma) |
| --- | --- | --- | --- | --- | --- | --- | --- | --- | --- | --- | --- | --- | --- | --- | --- | --- | --- | --- | --- | --- |
| COc1ccc(C(=O)/C=C/c2ccccc2)cc1S(N)(=O)=O | 79.6% | 82.5% | 71.4% | 86.9% | 53.6% | 95.7% | 76% | 65.7% | 64.6% | 98.2% | 41.7% | 7.9% (active) | 93.6% | 71.5% | 80.6% | 63.3% | 91.1% | 60.2% | 90.9% | 82.8% |
| COc1ccc(C2CC(c3ccccc3)=NN2C(=O)c2cc(OC)c(OC)c(OC)c2)cc1O (stereo not given) | 35.6% | 27.4% | 57.5% | 49.4% | 6.52% (active) | 28% | -3.83% (active) | 29.5% | 20.4% | 71% | 25.8% | 14.1% | 81.8% | 8.45% (active) | -9.96% (active) | 49.9% | 5.83% (active) | -15.7% (active) | 66.2% | 13.4% |
| O=C(CN1C(=O)S/C(=C\C(Cl)=C\c2ccccc2)C1=O)NC1CCS(=O)(=O)C1 (stereo not given) | 74.3% | 77.3% | 95.7% | 99.7% | 94.2% | 80.4% | 34.2% | 94.3% | 78.7% | 59% | 82.8% | 15.3% | 84.9% | 77% | 26.7% | 94.4% | 85.3% | 56.8% | 81.8% | 64% |
| C#CCOc1cccc(Nc2ncnc3c2ncn3C2CCN(C(=O)CCl)C2)c1 (stereo not given) | -23.1% (active) | 1.03% (active) | 87.2% | 1.84% (active) | 24.7% | -84.5% (active) | -61.3% (active) | 54.6% | -72.4% (active) | -72.5% (active) | -95.4% (active) | 0.116% (active) | -84% (active) | -61.2% (active) | -79.4% (active) | -31.6% (active) | 53.4% | -68.5% (active) | 13.1% | -48.6% (active) |
| COc1cc2c(cc1OCCCN1CCN(C(=S)SCCC(C#N)(c3ccccc3)c3ccccc3)CC1)N=C[C@@H]1CCCN1C2=O | -46.7% (active) | -55.8% (active) | -62.2% (active) | 1.76% (active) | -80.3% (active) | -71% (active) | -48.3% (active) | -3.55% (active) | -94.9% (active) | -69.5% (active) | -100% (active) | -5.69% (active) | -89.3% (active) | -31.1% (active) | -92.9% (active) | -72.5% (active) | -14.2% (active) | -94.7% (active) | -45.5% (active) | -76.6% (active) |
| Cn1c(=O)c2[nH]c(SC/C(=N/O)c3ccc(Br)cc3)nc2n(C)c1=O | 35.7% | -7.02% (active) | 34.8% | 8.56% (active) | 20.9% | -72.9% (active) | -14.5% (active) | 60.4% | -68.6% (active) | 110% | 68.4% | 67.1% | 20% | -5.9% (active) | -73.4% (active) | 50% | 13.9% | -53.6% (active) | 84% | 58.8% |
| C=C(C)[C@@H]1CC[C@]2(C(=O)N3CCNCC3)CC[C@]3(C)[C@H](CC[C@@H]4[C@@](C)(CCC(=O)N5CCNCC5)[C@H](C(=C)C)CC[C@]43C)[C@@H]12 | 93.2% | 92.7% | 102% | 92.9% | 8.8% (active) | 95.5% | 71.4% | 75.2% | 80.2% | 77.9% | 79.1% | 3.02% (active) | 98.9% | 71.2% | 82.2% | 98.4% | 101% | 79.4% | 95.5% | 85.8% |
